pPAFAH FP inh: inhibitors of human plasma PAF acetylhydrolase (pPAFAH). recombinant pPAFAH, FP-rhodamine probe fluorescence polarization. 330,000 compounds, 1.5% hits. Q13093. inhibition, % at 3.39 µM;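 active means inhibition above the mean inhibition across the screen plus 3 SD, cut at about 25% in these data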;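 further: inhibitors block binding of the rhodamine activity-based probe so polarization drops; 0% = enzyme with DMSO and 100% = wells lacking pPAFAH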
ZTA counter: blocks Epstein-Barr virus ZTA, an EBNA-1 counter-screen; P03206; inhibition, % at 11 µM; ZTA-DNA binding, fluorescence polarization; 320,000 compounds, 0.15% hits; in the data active means inhibition above about 33%
PAFAH1B2 inh: blocks human PAF acetylhydrolase 1b catalytic subunit 2; P68402; AID 492953; 340,000 compounds, 1.2% hits; recombinant PAFAH1B2, FP-rhodamine activity probe, fluorescence polarization; inhibition, % at 3.39 µM;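 active means inhibition above the mean of all tested compounds plus 3 SD, cut at about 24% in these data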;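 further: 0% = enzyme with DMSO and 100% = wells lacking PAFAH1B2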
PAFAH1B3 inh: PAFAH1B3 (human) inhibition. Q15102. recombinant PAFAH1B3, FP-rhodamine probe, fluorescence polarization. inhibition, % at 3.39 µM. 340,000 compounds, 0.28% hits;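 active means inhibition above the screen-wide average of all tested compounds plus 3 SD, cut at about 25% in these data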;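 further: 0% = enzyme with DMSO only and 100% = wells lacking PAFAH1B3 protein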
Target sequence (Q15102 whole entry, looked up): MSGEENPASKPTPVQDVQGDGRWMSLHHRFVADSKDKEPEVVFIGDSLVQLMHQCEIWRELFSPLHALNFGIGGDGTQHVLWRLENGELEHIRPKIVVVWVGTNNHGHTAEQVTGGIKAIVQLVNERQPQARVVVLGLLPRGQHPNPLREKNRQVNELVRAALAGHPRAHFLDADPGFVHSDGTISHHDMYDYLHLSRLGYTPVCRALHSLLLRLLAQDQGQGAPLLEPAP
PAFAH2 FP inh: inhibitors of human PAFAH2. 340,000 compounds, 0.99% hits. recombinant PAFAH2, FP-rhodamine activity probe, fluorescence polarization. Q99487. AID 492956. inhibition, % at 3.39 µM;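 active means inhibition above the mean over all tested compounds plus 3 SD, cut at about 30% in these data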;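 further: inhibitors block probe labeling of enzyme so polarization drops; 0% = enzyme with DMSO and 100% = wells lacking PAFAH2 protein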
EBNA-1 inhibitor: blocks EBNA-1 binding to DNA; EBNA-1 DNA binding, fluorescence polarization; inhibition, % at 14.8 µM; 300,000 compounds, 0.34% hits; AID 1950; in the data active means inhibition above about 28%
ZTA inh confirm: confirmation of Epstein-Barr virus ZTA DNA binding inhibitors | Zta-ZRE DNA binding, fluorescence polarization | shares compounds with ZTA counter | 320 compounds, 30% hits | inhibition, % at 11.1 µM;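 active means mean inhibition across triplicate runs above the hit threshold derived for the original primary screen, cut at about 33% in these data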;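 further: 0% = Zta with DMSO and 100% = wells lacking Zta protein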
EBNA-1 counter: EBNA-1 DNA binding inhibition, counter-screen for ZTA | shares compounds with ZTA counter | fluorescence polarization | inhibition, % at 14.8 µM | 320 tested, under 10 active | AID 2362; call rule not given here
* = called active by the depositor; . = not tested or not shown; ! = a repeat was not active. Shown are actives, neighbours in structure and some others; about 2.9% of the full set was active somewhere.

SMILES	pPAFAH FP inh	ZTA counter	PAFAH1B2 inh	PAFAH1B3 inh	PAFAH2 FP inh	EBNA-1 inhibitor	ZTA inh confirm	EBNA-1 counter
CCC(=O)OCC(=O)Nc1ccc2c(c1)OCO2	0	-9	2	4	9	-9	.	.
Cc1ccc(NC(=O)CSCC#N)cc1	4	34*	0	3	-4	7	-14	-9
Cc1ccc(S(=O)(=O)N(C)c2ccccc2C(=O)N2CCCC2)cc1	0	155*	-4	-4	3	-9	-9	-15
CCN1CCN(Cc2ccc(NC(=O)c3ccc(C)c(NC(=O)C(=O)c4c[nH]c5ccccc45)c3)cc2C(F)(F)F)CC1	-32	40*!	-10	-9	-49	12	32	-7
COc1ccc(/C=N/N2CCOCC2)cc1Cn1cc([N+](=O)[O-])cn1	1	-16	9	2	4	4	.	.
COc1cc([N+](=O)[O-])ccc1NC(=O)COC(=O)c1n[nH]c2ccccc12	-1	2	-1	3	7	0	.	.
Cc1ccc2[nH]c3c(=O)n(CC(=O)Nc4ccccc4N4CCN(C)CC4)ncc3c2c1	-2	1	0	0	-2	-14	.	.
COc1ccc(OC)c(N)c1	17	37*	15	11	12	20	-13	-9
COc1ccc(C(=O)N(C)c2c(C)n(C)n(-c3ccccc3)c2=O)cc1OC	5	82*	-2	-1	-5	7	-10	-2
COc1ccc(-n2nnnc2CNC(=O)C(=O)c2c(C)[nH]c3ccccc23)cc1	-7	6	-2	6	3	-7	.	.
O=C1CN(C(=O)COC(=O)C2=COCCO2)c2ccccc2N1	6	11	2	0	11	16	.	.
O=C(Nc1ccc2oc(-c3ccncc3)nc2c1)c1ccc2c(c1)OCO2	7	50*	1	2	13	2	76*	10
O=S(=O)(Nc1ccc(O)c(NS(=O)(=O)c2ccccc2)c1)c1ccccc1	16	0	13	16	17	1	.	.
O=C(O)c1ccc(S(=O)(=O)/N=C2\C=C(Nc3ccccc3F)C(=O)c3ccccc32)cc1	19	62*	58*	61*	72*	2	69*	11
COc1ccc(OCc2nnc(SCC(=O)NC3CC4CCC3C4)o2)cc1 (centres undefined)	4	-12	6	0	-6	-6	.	.
O=C(CC(C(=O)O)c1ccc(Cl)cc1Cl)c1ccc(Cl)cc1 (centres undefined)	3	33*	10	7	9	7	-1	-3
COc1ccc(S(=O)(=O)/N=C2\C=C(Nc3ccc(O)cc3)C(=O)c3ccccc32)cc1	26*	35*	25*	70*	43*	-7	31	-10
Cc1ccc(-n2nnc3c(=O)n(CC(=O)c4ccccc4)cnc32)cc1	7	-1	3	4	-1	22	.	.
COc1ccc(CNC(=O)C2CCCN(C(=O)Nc3ccc(OC)cc3)C2)cc1 (centres undefined)	4	-11	6	4	-2	-5	.	.
CCc1nnc(NC(=O)[C@@H](NC(=O)c2cc(OC)cc(OC)c2)C(C)C)s1	0	117*	2	-3	2	8	7	1
CN(C)c1ccc(N=C/C=C2\N(C)c3ccccc3C2(C)C)cc1	17	163*	1	6	-12	6	2	-2
CC(=O)Nc1cccc(NC(=O)COc2ccccc2C)c1	-2	94*	4	6	6	0	-5	0
COc1ccc(NC(=O)CCCN2C(=O)C(c3ccccc3)Oc3cccnc32)c(OC)c1 (centres undefined)	5	-9	2	3	9	-2	.	.
CCC(C)Sc1cc(-c2nc3ccc(C)cn3c2NCc2ccccc2)ccc1OC (centres undefined)	23	40*	5	15	21	11	93*	-14
Cc1cc(C)nc(/N=C(\NC(=O)C(C)(C)C)Nc2ccccc2)n1	0	1	2	8	-1	-11	.	.
O=S(=O)(NC1CCN(S(=O)(=O)c2c(F)cccc2F)CC1)c1ccc2c(c1)OCCO2	-3	.	-2	13	-2	.	.	.
N=C1/C(=C\c2coc3ccccc3c2=O)C(=O)N=C2SC(c3ccncc3)=NN12	14	39*	9	-5	13	-2	63*	-6
Cc1ccc(OCCC(=O)OCC(=O)Nc2c(C)nn(-c3ccccc3)c2C)cc1	16	-4	3	1	-6	-10	.	.
